From PubChem BioAssay (EPA / NIEHS) come the findings set out here.

Calls of active or inactive are those of the source. Rule for the calls: active = hit-call score of the fitted dose curve at least 0.9, where 1 is the maximum; inactive = score below 0.9.

The assay in a line: ATG_TA_CIS: Attagene CIS-FACTORIAL HepG2 Assay for human TA Basal Promoter (AID 2282964). Conditions: HepG2 Attagene CIS-factorial TA basal promoter reporter; actives raise or lower the signal. As to the method:
ATG_CIS is a cell-based, multiplexed-readout assay that uses HepG2, a human liver cell line, with measurements taken at 24 hours after chemical dosing in a 24-well plate.ATG_TA_CIS is one of 52 assay component(s) measured or calculated from the ATG_CIS assay. It is designed to make measurements of mRNA induction, a form of inducible reporter, as detected with fluorescence intensity signals by Reverse transcription polymerase chain reaction (RT-PCR) and Capillary electrophoresis technology.Data from the assay component ATG_TA_CIS was analyzed into 1 assay endpoint. This assay endpoint, ATG_TA_CIS, was analyzed with bidirectional fitting relative to DMSO as the negative control and baseline of activity. Using a type of inducible reporter, measures of mRNA for gain or loss-of-signal activity can be used to understand the background control at the transcription factor-level as they relate to the gene . Furthermore, this assay endpoint can be referred to as a secondary readout, because this assay has produced multiple assay endpoints where this one serves a background control function. To generalize the intended target to other relatable targets, this assay endpoint is annotated to the background measurement intended target family, where the subfamily is internal marker.
Human liver HepG2 cells are transiently transfected with multiple reporter transcription units (MRTUs) in 6-well plates using FuGene 6 reagent (Roche; 3 ml FuGene/1 mg DNA). The MRTU constructs are regulated by a cis-regulating element (promoter). […] A major difference between the CIS and TRANS system is that in CIS activities of endogenous TFs are measured, whereas the TRANS assay evaluates changes in activities of exogenous, chimeric NR-Gal4 proteins. […] At the end of 24 hour incubation, total RNA was isolated using TriZol reagent (Invitrogen). The isolated RNA is then reverse-transcribed using oligo(dT) primer and Mo-MLV reverse transcriptase (Invitrogen) with DNAse I (Ambion) treatment for 30 min. The one-tenth of the produced cDNA was amplified by PCR using Taq DNA polymerase (Invitrogen) and two reporter sequence-specific primers. The PCR products were fluorescently labeled by primer extension with 6-arboxyfluorescein (6-FAM) 5'-labeled reporter sequence-specific primer (2 min at 95 C, 20 s at 68 C and 10 min at 72 C) and these products were digested with 5U of HpaI (New England Biolabs) for 2h at 37 C. The fragments were purified using Qiaquick PCR columns (Qiagen), analyzed on an ABI 3130xL genetic analyzer (Applied Biosystems) with peak positions identified by using a set of X-rhodamine (ROX)-labeled MapMarker1000 molecular weight standards (BioVentures). The raw capillary electrophoresis data was processed using Attagraph software (Attagene).
Regarding `O=c1c2ccccc2nnn1CCl`, the compound was classed as inactive.

For the compound `CN(C)CCCN(C)C`, the outcome was inactive. `CC(C)=CCC[C@H](C)CCO`: the result was inactive. As for `OCCN(CCO)c1ccccc1`, the outcome was inactive.

Regarding `Cc1ccc(N)c([N+](=O)[O-])c1`, the compound was classed as inactive. For the compound `C=C(C)[C@H]1CC=C(C)CC1`, the call was inactive. `CCOC(F)(F)C(F)(F)C(F)(F)C(F)(F)F`: the result was inactive. With `O=C1c2cccc(O)c2C(=O)c2c(O)cc(CO)cc21`, the compound was classed as inactive. As to `CCCCCCCCCCCCCOP(=O)(O)O`, the result was inactive. For `c1c[nH]cn1`, the result was inactive. For the compound `[Cl][Bi]([Cl])([c]1ccccc1)([c]1ccccc1)[c]1ccccc1`, the call was inactive.

In the case of `NNC(=O)c1cccc(C(=O)NN)c1`, the compound was classed as inactive.

For the compound `COC(=O)c1ccccc1OC`, the outcome was inactive. The same measure, in the same setting: in the case of `CCCC(C)CCC(C)=O` (stereo not given) it was “inactive”. Consider `CC(=O)Nc1ccc2c(c1)Cc1cc(NC(C)=O)ccc1-2`, for which the call was inactive. For `C=C[C@](C)(O)CC[C@@H]1[C@@]2(C)CCCC(C)(C)[C@@H]2CC[C@@]1(C)O`, the compound was classed as inactive. Consider `CC1=CC[C@H](C(C)C)C=C1`, for which the compound was classed as inactive. As for `CC1(C)[C@H]2CC[C@]1(C)C(=O)C2`, the compound was called inactive. Take `O=Nc1ccc(O)cc1`: the compound was classed as inactive. `C=C[Si](OC(C)=O)(OC(C)=O)OC(C)=O`: the compound was classed as inactive. For the compound `CC(CC=O)CCCC(C)(C)O` (stereo not given), the compound was called inactive. For `COC(=O)/C=C\C(=O)O`, the call was inactive. On the same count and under the same terms, for `Cc1ccc([N+](=O)[O-])cc1S(=O)(=O)O` the value was “inactive”; for `S=C(NC1CCCCC1)NC1CCCCC1`, “inactive”. The same measure, in the same setting: for `c1cc(N(CC2CO2)CC2CO2)ccc1OCC1CO1` (stereo not given) the value was “inactive”; for `CC(C)c1ccc(C=O)cc1`, “inactive”; for `N=c1ccn2c(n1)O[C@H]1[C@H](O)[C@@H](CO)O[C@H]12`, “inactive”. Consider `COC(F)(F)C(F)(C(F)(F)F)C(F)(F)F`, for which the compound was classed as inactive. On the same count and under the same terms, in the case of `C=CC(C)(CCC=C(C)C)OC(=O)CC(C)C` (stereo not given) it was “inactive”; in that of `N#[N+]c1ccc2c(S(=O)(=O)[O-])cccc2c1O`, “inactive”; in that of `CCCCCCCCC(=O)OCC`, “inactive”.

On to `O=C(Nc1ccccc1)c1ccccc1O`, for which the result was inactive.

Consider `CC(C)c1ccc2c(C(C)C)cc(C(C)C)c(S(=O)(=O)O)c2c1`, for which the outcome was inactive. By AC50 is commonly meant the midpoint of the concentration-response curve, whichever way the signal moves. As to `CC(C)(c1cc(Br)c(OCCO)c(Br)c1)c1cc(Br)c(OCCO)c(Br)c1`, the AC50 was 15.3 µM (active).

Turning to `O=S(=O)(O)c1ccccc1C=Cc1ccc(-c2ccc(C=Cc3ccccc3S(=O)(=O)O)cc2)cc1`, the outcome was inactive. `Cc1ccc(C(C)(C)C)cc1`: the result was inactive. In the case of `CCCCCC/C=C/C=O`, the outcome was inactive. In the case of `C/C=C\C/C=C/CCCCCCCCOC(C)=O`, the AC50 is 69.7 µM (active). As to `COC=O`, the outcome was inactive.

`O=C(c1ccc(O)cc1)c1ccc(O)cc1O`: the call was inactive.
